Source: PubChem BioAssay
MPTP block: permeability transition pore inhibition; isolated mouse mitochondria, Ca2+ swelling absorbance, 30 min; inhibition, % at 10 µM; 1.4% of 360,000 active;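 active = inhibition of 50% or more, scaled per plate between neutral and stimulator controls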;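 note: 0% = DMSO wells given calcium and 100% = 1 mM EGTA wells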
CRFR2-BP antag: blocks CRF-induced signaling of the CRF-BP/CRF-R2 complex; HEK293 CRF-R2/CRF-BP, CRF-induced calcium fluorescence; 0.59% of 350,000 active; inhibition, % at 11.8 µM; AID 588475;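 active = inhibition of the ligand-induced calcium signal above about 50% at the single tested concentration, limit read from the data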
CRFR2-BP ag: CRF-BP/CRF-R2 complex agonism. HEK293 CRF-R2/CRF-BP, calcium dye fluorescence (FLIPR); percent of saturating CRF peptide response. AID 588473. 0.46% of 350,000 active. activation, % at 13.2 µM;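 active = activation of at least 50%, plus an integration ratio under a set limit after plate pattern correction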;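 note: plate controls were neutral control wells without compound for no effect and CRF at EC100 for full effect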
ANO1 block: mouse TMEM16A channel inhibition, primary screen; HEK293 TMEM16A/YFP iodide influx fluorescence, ionomycin; normalized B-score (activity score, 25-100; higher = stronger inhibition) at 10 µM; 1.2% of 310,000 active;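 active = ratio plate-corrected score three or more library SD toward inhibition, starting fluorescence score within five deviations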;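 note: score derived from kinetic fluorescence span divided by baseline fluorescence per well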
Target sequence (Q8BHY3 whole entry, looked up): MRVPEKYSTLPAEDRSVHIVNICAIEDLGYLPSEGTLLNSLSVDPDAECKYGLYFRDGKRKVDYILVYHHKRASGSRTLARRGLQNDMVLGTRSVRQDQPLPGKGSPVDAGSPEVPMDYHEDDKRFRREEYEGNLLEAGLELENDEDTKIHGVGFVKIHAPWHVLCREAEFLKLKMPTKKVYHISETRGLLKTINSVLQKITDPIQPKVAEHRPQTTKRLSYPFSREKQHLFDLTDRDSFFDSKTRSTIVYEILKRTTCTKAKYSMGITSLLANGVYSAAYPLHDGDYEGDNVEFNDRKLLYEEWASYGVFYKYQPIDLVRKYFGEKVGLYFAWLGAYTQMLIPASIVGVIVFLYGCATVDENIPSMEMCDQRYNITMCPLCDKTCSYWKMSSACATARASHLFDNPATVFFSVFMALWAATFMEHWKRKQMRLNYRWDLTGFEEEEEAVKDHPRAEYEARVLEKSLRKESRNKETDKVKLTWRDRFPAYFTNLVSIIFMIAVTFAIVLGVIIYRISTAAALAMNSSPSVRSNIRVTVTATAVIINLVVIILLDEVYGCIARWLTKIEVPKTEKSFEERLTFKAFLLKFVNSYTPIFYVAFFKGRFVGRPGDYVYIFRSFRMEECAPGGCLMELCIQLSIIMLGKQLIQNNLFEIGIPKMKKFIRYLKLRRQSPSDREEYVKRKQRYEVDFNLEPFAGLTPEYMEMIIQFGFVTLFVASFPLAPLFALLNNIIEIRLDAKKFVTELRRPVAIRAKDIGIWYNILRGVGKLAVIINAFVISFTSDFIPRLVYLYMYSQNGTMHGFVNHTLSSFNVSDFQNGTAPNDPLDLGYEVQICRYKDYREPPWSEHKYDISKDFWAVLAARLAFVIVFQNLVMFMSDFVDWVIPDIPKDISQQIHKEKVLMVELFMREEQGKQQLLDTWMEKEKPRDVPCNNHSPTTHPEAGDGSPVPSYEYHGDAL
ANO1 activ: mouse TMEM16A channel activation, primary screen; Q8BHY3; 0.3% of 340,000 active; B-score at 10 µM; HEK293 TMEM16A/YFP-H148Q/I152L, iodide quench fluorescence; hits give low values; AID 623877;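 active = fluorescence-ratio B-score plate-corrected deviation score at least 3 library SD below zero, with starting fluorescence score within 5 deviations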;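 note: channel opened by trigger with iodide after compound preincubation; score built on the fluorescence ratio of max minus min over baseline; more negative score means more quench and so TMEM16A activation or potentiation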
NR3A LBD binder: modulates the human NR3A ligand-binding domain | NR3A LBD differential scanning fluorimetry, Tm shift; 0% = protein alone, 100% = glycine-bound protein | Tm shift relative to glycine control, % at 25 µM | 2.5% of 340,000 active | AID 1259313;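 active = melting temperature shift of at least 10% of the positive control shift, at one fixed dose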
The depositor's hits bear a star; i = inactive; . = not tested or not shown. Compounds with a hit are over-represented: about 5.1% of the library has one in this group of screens.

SMILES | MPTP block | CRFR2-BP antag | CRFR2-BP ag | ANO1 block | ANO1 activ | NR3A LBD binder
O=C(COCc1cc(-c2ccc3c(c2)OCO3)on1)N1CCN(c2cccc(C(F)(F)F)c2)CC1 | -0.1 | -5.6 | 4.9 | 25* | i | -5.2
N#CC1C(=O)c2ccccc2C1c1ccccc1 (stereo not drawn) | 0.5 | 21.2 | 13.7 | . | i | 19.6*
C#CCOCCOCCOCCNc1nc(N2CCN(C(=O)CCCCCCCCCCNC(=O)[C@H](CCCCN)n3cc(C)nn3)CC2)nc(N2CCN(C(=O)CCCCCCCCCCNC(=O)[C@@H]([C@H](C)O)n3cc(C)nn3)CC2)n1 | -4.2 | -21.8 | 10.3 | i | i | 25.8*
CC(C)Cn1c(O)c(/C=C2\C=NN=C2c2ccccc2)sc1=S | 44.0 | 10.8 | -1.2 | i | i | 29.9*
CCCn1c(=O)[nH]c(=O)c2c1nc(-c1ccccc1OC(F)F)n2CCOC | -1.4 | -28.6 | 0.4 | i | i | 2.4
Cc1ccc2nc(N(CCCN(C)C)C(=O)CS(=O)(=O)c3ccccc3)sc2c1 | 46.9 | -15.1 | 1.9 | i | i | 0.8
COc1ccccc1OCC(O)Cn1nc(C)cc1C (stereo not drawn) | -0.3 | -26.9 | 7.3 | i | i | 0.0
COc1ccc(C(=O)N/N=C/c2cc3ccccc3[nH]c2=O)cc1 | -5.2 | -10.7 | -0.7 | i | i | 18.1*
COc1cc(N=Nc2cccc(S(N)(=O)=O)c2)c2ccccc2c1N | 11.0 | -29.4 | 4.3 | i | i | 12.9*
O=C1ON=C(c2ccccc2)/C1=C/c1ccc(-c2ccccc2[N+](=O)[O-])o1 | 0.9 | -16.5 | 35.3 | 25* | -6.23* | 22.5*
CCCC(=O)Nc1cc2c(cc1C(C)=O)OCCO2 | -0.8 | -6.1 | -2.4 | i | i | -1.1
COc1ccc(N2CCN(CCCNC(=O)C(=O)c3c(C)[nH]c4ccccc34)CC2)cc1 | -0.4 | 62.1* | 0.2 | i | i | -2.4
Cc1ccc(NC(=S)NCCc2c[nH]c3ccccc23)cc1 | 1.1 | 7.6 | -1.7 | i | i | 23.1*
Cc1cc(F)ccc1-c1cc(C(=O)NCc2ccc(C(F)(F)F)cc2)[nH]n1 | 29.1 | . | . | . | . | .
COc1cc(CNC2CCCc3ccccc32)cc(OC)c1OC (stereo not drawn) | 3.1 | 3.6 | -0.2 | i | i | -0.3
O=C(CCl)NC(Cc1c[nH]c2ccc(OCc3ccccc3)cc12)C(=O)O (stereo not drawn) | -0.3 | 6.2 | -5.2 | i | i | 0.5
Cc1ccc(C(C)(O)CS(=O)(=O)Cc2ccccc2Cl)cc1 (stereo not drawn) | -0.2 | -8.0 | -1.9 | i | i | 2.5
Cc1ccc(C(=O)NCC(=O)Nc2ccc(C)c(S(=O)(=O)Nc3ccc(Cl)cc3)c2)s1 | -0.6 | -4.7 | 6.1 | i | i | 11.4*
Cc1ccccc1NC(=O)c1ccc(-c2ccc(Cl)cc2Cl)o1 | 1.5 | 66.2* | -3.0 | i | i | -2.2
CCn1c(=Nc2ccc(N3CCOCC3)cc2)ccc2ccccc21 | -1.4 | 5.0 | -1.4 | i | i | 13.6*
CC(=O)Oc1ccc(-c2csc(Nc3ccc(Cl)cn3)n2)cc1 | -0.8 | -3.3 | 3.9 | i | i | 32.4*
CCOC(=O)C1=C(COC(=O)C2CC(=O)N(CCc3ccccc3)C2)NC(=O)NC1C (stereo not drawn) | -2.2 | 11.2 | -0.8 | . | i | -0.3
O=C(Nc1ccccc1F)C1CC1c1ccccc1 (stereo not drawn) | -1.1 | 19.9 | 1.2 | i | i | -0.2
CCOC(=O)Cn1c(CN2CCN(C(=O)c3ccco3)CC2)nc2c1c(=O)n(C)c(=O)n2C | -1.3 | -6.1 | 0.7 | i | i | 1.5
O=C(Nc1ccc(S(=O)(=O)NCc2ccccc2)cc1)Nc1ccc2c(c1)OCO2 | 33.1 | -17.1 | 0.5 | i | i | 35.8*
O=C(Nc1cccc2ccccc12)N1CCOCC1 | 3.3 | 11.1 | -1.3 | i | i | 17.3*
CNC(=S)n1cnc(N)n1 | -0.7 | 8.7 | 2.8 | i | i | 12.1*
Cc1ccc(S(=O)(=O)Nc2cc(=O)[nH]c(SCc3ccc(Cl)cc3)n2)cc1 | 7.5 | 17.0 | 0.4 | i | i | 11.3*
